These results are taken from PubChem BioAssay (Tox21).

A short description of assay [1]: qHTS assay to identify small molecule antagonists of the peroxisome proliferator-activated receptor delta (PPARd) signaling pathway - cell viability counter screen (AID 743213). Further: nearly all actives have a fitted effect of over 50% in size. Further: potency means the concentration at half of the fitted maximal effect. The gist of the method:
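Cytotoxicity counter screen: CellTiter-Glo luminescence read 30 min after addition, in the same wells as the reporter assay. There, PPARd UAS-bla HEK293H cells (3000/well) were treated 17 h at 37 C with compound and 300 nM L165041.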
A general note: qHTS replaces the single test concentration by a dilution series.

The target of assay [2] is Vitamin D3 receptor (Homo sapiens) (UniProt P11473). Briefly: qHTS assay to identify small molecule antagonists of the vitamin D receptor (VDR) signaling pathway (AID 743223; active means well fitted inhibition curve with a large enough effect in the signal ratio in the repeat runs, not every such curve was filed as active; the % refers to the signal ratio; further: potency means the concentration at half of the fitted maximal effect). In a few lines:
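Beta-lactamase reporter read-out: FRET substrate fluorescence after 2 h at room temperature, following 16 h exposure of VDR-bla cells to test compound plus 3 nM (final) 1alpha,25-dihydroxyvitamin D3 agonist at 37C.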

Assay [3] can be described thus: qHTS assay to identify small molecule agonists of the farnesoid-X-receptor (FXR) signaling pathway - cell viability counter screen (AID 743218). Further: nearly all actives have a fitted effect of over 45% in size. Further: potency means the concentration at half of the fitted maximal effect. The gist of the method: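 In GeneBLAzer FXR-UAS-bla HEK 293T cells, compounds act for 16 h at 37 C. Cell viability is then scored in the reporter wells by CellTiter-Glo, 30 min at RT, luminescence.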
For assay [4], the target named is Bile acid receptor (Homo sapiens) (UniProt Q96RI1). Briefly: qHTS assay to identify small molecule antagonists of the farnesoid-X-receptor (FXR) signaling pathway (AID 743217; active means well fitted inhibition curve with a large enough effect in the signal ratio in the repeat runs, not every such curve was filed as active; the % refers to the signal ratio; further: potency means the concentration at half of the fitted maximal effect). The gist of the method:
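Beta-lactamase reporter under UAS control in HEK 293T cells; compound exposure 16 h at 37 °C in the presence of chenodeoxycholic acid (50 uM final); signal from B/G FRET substrate after 2 h at room temperature.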

Assay [5] in a line: qHTS assay to identify small molecule antagonists of the farnesoid-X-receptor (FXR) signaling pathway - cell viability counter screen (AID 743221; active means well fitted cell-killing curve with a large enough effect in the repeat runs, not every such curve was filed as active; further: nearly all actives have a fitted effect of over 50% in size; further: potency means the concentration at half of the fitted maximal effect). In a few lines:
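HEK 293T FXR-bla cells, 5 h pre-incubation; compound + CDCA 50 uM final, 16 h, 37 C; beta-lactamase FRET read first, then CellTiter-Glo luminescence, 30 min RT.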

Assay [6] addresses Peroxisome proliferator-activated receptor delta (Homo sapiens) (UniProt Q03181). Briefly: qHTS assay to identify small molecule antagonists of the peroxisome proliferator-activated receptor delta (PPARd) signaling pathway (AID 743215; active means well fitted inhibition curve with a large enough effect in the signal ratio in the repeat runs, not every such curve was filed as active; the % refers to the signal ratio;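 further: cells stimulated with agonist L165041 at 300 nM final during compound exposure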; further: potency means the concentration at half of the fitted maximal effect). The gist of the method:
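Antagonist-mode beta-lactamase reporter screen: HEK293H cells with UAS-bla under PPARd control, stimulated by 300 nM L165041 (final) alongside test compound for 17 h at 37 C, then FRET fluorescence after 2 h substrate incubation.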

Assay [7] addresses Bile acid receptor (Homo sapiens) (UniProt Q96RI1). As to the kind of experiment: qHTS assay to identify small molecule agonists of the farnesoid-X-receptor (FXR) signaling pathway (AID 743220; active means well fitted activation curve with a large enough effect in the signal ratio in the repeat runs, not every such curve was filed as active; the % refers to the signal ratio). The gist of the method:
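Beta-lactamase reporter under UAS control in GeneBLAzer FXR HEK 293T cells (5000/well) measured with LiveBLAzer FRET substrate after 2 h at room temperature. Compound exposure lasted 16 h at 37C.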

In assay [8] the target is Vitamin D3 receptor (Homo sapiens) (UniProt P11473). As to the kind of experiment: qHTS assay to identify small molecule agonists of the vitamin D receptor (VDR) signaling pathway (AID 743222; calls by dose curve). In a few lines: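 Agonist activity measured in VDR-bla reporter cells. Exposure 16 h, 37C, 5% CO2; detection by B/G FRET substrate, 2 h RT.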
Chain of Vitamin D3 receptor (Homo sapiens) (P11473 whole entry, looked up): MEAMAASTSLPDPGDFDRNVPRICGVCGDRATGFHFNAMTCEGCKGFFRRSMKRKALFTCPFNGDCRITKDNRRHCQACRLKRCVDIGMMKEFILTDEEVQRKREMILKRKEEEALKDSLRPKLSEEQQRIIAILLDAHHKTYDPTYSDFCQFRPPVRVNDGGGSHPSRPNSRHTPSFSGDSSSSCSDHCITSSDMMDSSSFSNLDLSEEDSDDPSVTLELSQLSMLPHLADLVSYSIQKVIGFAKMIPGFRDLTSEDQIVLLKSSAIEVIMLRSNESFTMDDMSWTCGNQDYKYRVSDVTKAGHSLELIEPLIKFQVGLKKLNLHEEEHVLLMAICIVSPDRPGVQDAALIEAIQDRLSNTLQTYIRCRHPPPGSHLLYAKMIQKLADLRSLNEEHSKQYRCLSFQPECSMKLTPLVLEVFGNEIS

SMILES strings stand for the structures. “And” between values parts separate entries of the source, which are not always exact repeats. Identical values can stand only once. Records with an inconclusive call do not appear. Values without a mark were called inactive. The source made the active and inactive calls. Unless noted, the call rests on the fitted dose curve; in most records, active means well fitted curve in the direction sought with a large enough effect in the repeat runs; inconclusive means weak or mixed curves; inactive means no such curve, though single readings can be large; an effect the other way counts as inactive or inconclusive.

Chain of Bile acid receptor (Homo sapiens) (Q96RI1 whole entry, looked up): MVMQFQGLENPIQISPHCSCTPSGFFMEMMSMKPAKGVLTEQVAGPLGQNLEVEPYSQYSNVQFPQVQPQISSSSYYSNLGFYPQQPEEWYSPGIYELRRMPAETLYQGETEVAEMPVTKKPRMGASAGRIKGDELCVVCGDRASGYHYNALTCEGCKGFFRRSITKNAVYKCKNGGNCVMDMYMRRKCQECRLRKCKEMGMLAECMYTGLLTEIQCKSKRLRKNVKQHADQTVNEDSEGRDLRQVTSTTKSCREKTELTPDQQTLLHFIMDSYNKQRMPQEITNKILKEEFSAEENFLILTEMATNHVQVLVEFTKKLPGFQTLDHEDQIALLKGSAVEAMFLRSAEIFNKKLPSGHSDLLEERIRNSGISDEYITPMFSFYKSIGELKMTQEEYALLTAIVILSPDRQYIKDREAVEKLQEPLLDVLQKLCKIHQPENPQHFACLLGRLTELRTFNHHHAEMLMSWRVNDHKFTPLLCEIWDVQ
Chain of Peroxisome proliferator-activated receptor delta (Homo sapiens) (Q03181 whole entry, looked up): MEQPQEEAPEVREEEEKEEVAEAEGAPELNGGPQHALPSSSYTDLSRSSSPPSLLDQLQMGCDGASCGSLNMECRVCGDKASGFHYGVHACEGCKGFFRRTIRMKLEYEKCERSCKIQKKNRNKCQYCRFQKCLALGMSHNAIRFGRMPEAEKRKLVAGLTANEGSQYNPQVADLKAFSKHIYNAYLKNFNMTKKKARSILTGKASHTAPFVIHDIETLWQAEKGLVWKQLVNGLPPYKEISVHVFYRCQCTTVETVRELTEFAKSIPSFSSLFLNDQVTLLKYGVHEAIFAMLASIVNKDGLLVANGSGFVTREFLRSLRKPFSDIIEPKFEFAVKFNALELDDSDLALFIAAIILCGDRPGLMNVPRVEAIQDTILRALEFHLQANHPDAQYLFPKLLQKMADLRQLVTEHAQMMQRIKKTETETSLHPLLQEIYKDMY

Consider `CC(C)(C)c1ccc(C(O)CCCN2CCC(C(O)(c3ccccc3)c3ccccc3)CC2)cc1` (configuration not stated), for which, in assay [1], the Potency was 7.5 µM (active). In addition, the Potency result in assay [2] was “inactive”.

In the case of `CNc1ccc([N+](=O)[O-])cc1`, in assay [1], the Potency entry was “inactive”. Besides, in assay [3], the Potency is 27.6 µM (active).

`Cc1cc(=O)oc2cc(O)cc(O)c12`: the Potency result in assay [1], in assay [4], in assay [3] and in assay [5] was “inactive” each time.

Consider `OC[C@@H](O)[C@@H](O)CO`, for which the Potency entry in assay [1], in assay [6], in assay [3] and in assay [5] was “inactive” throughout.

Regarding `Cc1ccc(O)c(O)c1`, the Potency entry in assay [6], in assay [3], in assay [7], in assay [5] and in assay [2] was “inactive” throughout.

Consider `C=C(C)C(=O)OCCCCCCCCCC`, for which the Potency in assay [1] was 39.2 µM (active). The Potency entry in assay [4], in assay [5] and in assay [2] was “inactive” in each case.

With `Cc1ccc(O)c(N)c1`, the Potency entry in assay [4], in assay [3] and in assay [5] was “inactive” each time.

Turning to `FC(F)(F)c1cccc(Cl)c1`, the Potency entry in assay [1], in assay [6], in assay [4], in assay [3], in assay [7] and in assay [5] was “inactive” throughout.

For `CCCCCCCCCCCCCCCC[N+](C)(C)CC`, the Potency in assay [1] was 17.4 µM (active) and 21.1 µM (active); in assay [3], 31 µM (active) and 29.8 µM (active). Also, in assay [7], the Potency entry was “inactive”.

Consider `CCCC(=O)OCCc1ccccc1`, for which the Potency entry in assay [1], in assay [6] and in assay [3] was “inactive” in each case.

In the case of `O=C(c1ccc(O)c(O)c1)c1ccc(O)cc1O`, the Potency result in assay [1], in assay [3] and in assay [5] was “inactive” in each case.

Consider `C1CCC(SSC2CCCCC2)CC1`, for which the Potency entry in assay [1], in assay [6], in assay [5] and in assay [8] was “inactive” each time.

Regarding `CCCCCCCCCCCCCC[N+](C)(C)C`, the Potency in assay [1] is 21.1 µM (active) and 6.16 µM (active); in assay [3], 47.3 µM (active); in assay [5] it was 47.3 µM (active) and 29.8 µM (active). Also, in assay [7], the Potency entry is “inactive”.

Take `CCc1oc2ccccc2c1C(=O)c1cc(I)c(O)c(I)c1`: the Potency entry in assay [5] is “inactive”.

Turning to `O=C(Nc1ccc2c(O)c(N=Nc3ccc(N=Nc4ccc(S(=O)(=O)O)cc4)cc3)c(S(=O)(=O)O)cc2c1)c1ccccc1`, the Potency result in assay [1], in assay [5], in assay [8] and in assay [2] was “inactive” throughout.

Take `Cc1cc(C)c(/C=C2\C(=O)Nc3ccccc32)[nH]1`: the Potency result in assay [1], in assay [3] and in assay [5] was “inactive” in each case. In assay [6], the Potency was 15 µM (active).

For the compound `CCCCCC(C)OC(=O)COc1ccc(Cl)c2cccnc12` (configuration not stated), the Potency entry in assay [3], in assay [7], in assay [5] and in assay [2] was “inactive” throughout.

As to `Cc1cc(C(C#N)c2ccc(Cl)cc2)c(Cl)cc1NC(=O)c1cc(I)cc(I)c1O` (configuration not stated), the Potency in assay [5] is 29.8 µM (active).

For `Cc1c(N)cccc1C(F)(F)F`, the Potency result in assay [6], in assay [3], in assay [5] and in assay [2] was “inactive” each time.

As to `CCCCN(CCCC)CC(O)c1cc(Cl)cc2c1-c1ccc(Cl)cc1/C2=C/c1ccc(Cl)cc1` (configuration not stated), the Potency in assay [1] and in assay [3] was 29.8 µM (active) in each case. In addition, the Potency result in assay [2] was “inactive”.

On to `CC(CO)Oc1ccccc1` (configuration not stated), for which the Potency result in assay [6], in assay [4], in assay [3], in assay [7], in assay [5] and in assay [2] was “inactive” in each case.

Regarding `CCC(C)n1ncn(-c2ccc(N3CCN(c4ccc(OC[C@H]5CO[C@](Cn6cncn6)(c6ccc(Cl)cc6Cl)O5)cc4)CC3)cc2)c1=O` (some centres not stated), the Potency in assay [1] was 2.11 µM (active). Further, the Potency entry in assay [6], in assay [5] and in assay [2] was “inactive” throughout.

Turning to `Oc1c(I)cc(Cl)c2cccnc12`, the Potency entry in assay [5] is “inactive”. In assay [2], the Potency was 8.69 µM (active).

Consider `CC(=O)Oc1cc2c(s1)CCN(C(C(=O)C1CC1)c1ccccc1F)C2` (configuration not stated), for which the Potency result in assay [1], in assay [6], in assay [3] and in assay [5] was “inactive” throughout.

In the case of `CN1CCN2c3ccccc3Cc3ccccc3C2C1` (configuration not stated), the Potency result in assay [3], in assay [8] and in assay [2] was “inactive” each time.

Regarding `COC1=C(OC)C(=O)C(CCCCCCCCCCO)=C(C)C1=O`, the Potency entry in assay [1], in assay [7], in assay [5] and in assay [8] was “inactive” in each case. In addition, the Potency in assay [6] was 26.6 µM (active).

For the compound `C=CC(=O)OCCOC(=O)C=C`, the Potency result in assay [1], in assay [5] and in assay [2] was “inactive” each time.

For `C[Si](Cl)(c1ccccc1)c1ccccc1`, the Potency result in assay [1], in assay [6], in assay [4], in assay [7], in assay [8] and in assay [2] was “inactive” each time.

Take `Cc1c(F)c(N2CCNC(C)C2)cc2c1c(=O)c(C(=O)O)cn2C1CC1` (configuration not stated): the Potency entry in assay [1], in assay [6], in assay [3], in assay [5], in assay [8] and in assay [2] was “inactive” each time.

In the case of `O=[N+]([O-])c1ccc(O)cc1C(F)(F)F`, the Potency entry in assay [1], in assay [6], in assay [4], in assay [3], in assay [7] and in assay [8] was “inactive” throughout. For the same compound, the Potency entry in assay [2] was “inactive”.

For `C=C(CC)C(=O)c1ccc(OCC(=O)O)c(Cl)c1Cl`, the Potency result in assay [1], in assay [3] and in assay [5] was “inactive” each time.

As to `CCO[C@@H]1O[C@H](C(COCc2ccccc2)OCc2ccccc2)[C@H](OCc2ccccc2)[C@H]1O` (some centres not stated), the Potency entry in assay [1] and in assay [7] was “inactive” each time. Further, the Potency in assay [3] was 21.1 µM (active).

As for `COC(=O)C1=C(C)NC(C)=C(C(=O)OCCN2CCN(C(c3ccccc3)c3ccccc3)CC2)C1c1cccc([N+](=O)[O-])c1` (configuration not stated), in assay [4], the Potency was 11.9 µM (active).

Turning to `CN1CCN(Cc2cc(-c3ccc4[nH]c(=O)oc4c3)co2)[C@@H](c2ccc(F)cc2)C1`, the Potency entry in assay [6], in assay [4], in assay [7], in assay [5], in assay [8] and in assay [2] was “inactive” throughout.
